# According to PubChem BioAssay:
# Active and inactive are the calls of the source.
# Experiments:
# [1] = small molecules captured by biotinylated probe aFSTL3 – biochemical, small-molecule microarray, fluorescence 635/667, stem cell growth factor project, primary screen (AID 1064); conditions: higher = more signal;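 also: measures binding of the biotinylated anti-FSTL3 antibody to printed compounds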
# [2] = binders from COS7 lysate, DM2A8 probe, primary screen, torsin A project, cell lysate, small-molecule microarray, fluorescence 635/667 (AID 1065); conditions: higher = more signal, COS7 lysate expressing mutant human TOR1A
# [3] = small molecules captured by biotinylated probe aFGF2 – biochemical, small-molecule microarray, fluorescence 635/667, stem cell growth factor project, primary screen (AID 1067); conditions: higher = more signal;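 also: measures binding of biotinylated aFGF2 protein to printed compounds on slides; z-score merges feature fluorescence and signal-to-noise across triplicate slides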
# [4] = small molecules captured by biotinylated probe aFGF10 – biochemical, small-molecule microarray, fluorescence 635/667, stem cell growth factor project, primary screen (AID 1071); conditions: higher = more signal;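 also: score merges 667 nm spot intensity and signal to noise from triplicate slides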
# [5] = target: Neurogenic locus notch homolog protein 2 (Homo sapiens) (UniProt Q04721); test: small molecules binding Notch2 protein – biochemical, small-molecule microarray, 635 nm fluorescence, stem cell growth factors, primary screen (AID 1073); conditions: higher = more signal
# [6] = target: Pro-neuregulin-1, membrane-bound isoform (Homo sapiens) (UniProt Q02297); test: small molecules binding neuregulin-1 protein – biochemical, small-molecule microarray, fluorescence 635/667, psychiatric disease protein project, primary screen (AID 1075); conditions: NRG1 binding, 635 nm fluorescence, higher = more signal;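 also: score combines 667 nm spot fluorescence with signal to noise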
# [7] = test system: Neuregulin-1 EGF-like domain; test: small molecules binding NRG1 EGF domain – biochemical, small-molecule microarray, 635 nm fluorescence, primary screen (AID 1081); conditions: higher = more signal;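 also: binding of the protein to compounds printed on small-molecule microarray slides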
# [8] = FRG1 expression reporter modulators in myotubes – cell-based, C2C12 myotubes, firefly/Renilla luciferase, luminescence, FRG1 inhibition for FSHD, primary screen (AID 1084); conditions: FRG1 promoter luciferase, higher = more signal, called active from +8 up or from −8 down
# [9] = small molecules captured by biotinylated probe aFST – biochemical, small-molecule microarray, fluorescence 635/667, stem cell growth factor project, primary screen (AID 1086); conditions: higher = more signal;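 also: score merges 667 nm fluorescence with signal-to-noise of each printed compound spot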
# [10] = binders of probe aHhip on microarray, primary screen, stem cell growth factor project, biochemical, small-molecule microarray, fluorescence 635/667 (AID 1087); conditions: higher = more signal;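 also: score merges spot fluorescence at 667nm with spot signal to noise ratio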
# [11] = test system: PRMT1 (protein arginine N-methyltransferase 1); test: small molecules binding arginine methyltransferase PRMT1 – biochemical, small-molecule microarray, 635 nm fluorescence, primary screen (AID 1088); conditions: higher = more signal;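 also: binding of Prmt1 protein to compounds spotted on small-molecule microarray slides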
# [12] = growth effects on S. cerevisiae YJM789 – YJM789 clinical isolate, OD600, 24 h, basal, primary screen (AID 1089); conditions: higher = more signal, called active from +8 up or from −8 down;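 also: growth of clinical yeast isolate S. cerevisiae YJM 789 seeded 1000 cells per well; test concentration not given here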
# [13] = S. pombe growth modifiers, basal conditions – strain 972, OD600, 24 h, no modulator, primary screen (AID 1090);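 also: basal condition with compound alone and no growth modifier present; test concentration not given here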; conditions: S. pombe 972 growth, higher = more signal, called active from +8 up or from −8 down
# [14] = budding yeast growth modifiers under rapamycin – strain BY4716, OD600, 96 h, primary screen (AID 1091); also: test concentration not given here; conditions: S. cerevisiae BY4716 + rapamycin, higher = more signal, called active from +8 up or from −8 down
# [15] = target: Torsin-1A-interacting protein 2 (Homo sapiens) (UniProt Q8NFQ8); test: small molecules binding lysate-expressed LULL1 – cell lysate, human LULL1 lysate, 635/667 nm fluorescence, primary screen (AID 1092); conditions: small-molecule microarray, hLULL1 lysate binding, 635 nm fluorescence; higher = more signal;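 also: probe is lysate of COS7 cells overexpressing human LULL1; score merges per-feature 667 nm fluorescence with signal-to-noise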
# [16] = optical density change of DRC41 E. coli – strain DRC41, OD650, 24 h, E. coli filamentation project, primary screen (AID 1093);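 also: MC1000 strain lacking acrAB efflux and sulA so SOS filamentation is blocked; test concentration not given here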; conditions: E. coli DRC41 growth, higher = more signal, called active from +8 up or from −8 down
# [17] = probe aLefty2 binding to arrayed compounds – biochemical, biotinylated probe, 635/667 nm fluorescence, primary screen (AID 1094); conditions: small-molecule microarray, higher = more signal;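 also: score merges spot fluorescence near 667 nm with spot signal-to-noise ratio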
# [18] = test system: Noggin (protein binding on small-molecule microarray); test: small molecules binding Noggin protein – biochemical, 635/667 nm fluorescence, primary screen (AID 1095); conditions: 635 nm fluorescence, higher = more signal;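 also: score merges 667 nm feature fluorescence with signal to noise over triplicate slides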
# [19] = target: Neurogenic locus notch homolog protein 3 (Homo sapiens) (UniProt Q9UM47); test: small molecules binding NOTCH3 protein – biochemical, 635/667 nm fluorescence, primary screen (AID 1096); conditions: small-molecule microarray, 635 nm fluorescence, higher = more signal
# [20] = probe aEGFR binding to arrayed compounds – biochemical, biotinylated probe, 635/667 nm fluorescence, primary screen (AID 1097); conditions: small-molecule microarray, higher = more signal;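 also: probe is a biotinylated anti-EGFR antibody binding compounds printed on slides; score combines fluorescence near 667 nm and signal to noise of each spot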
# Neurogenic locus notch homolog protein 3 (Homo sapiens), sequence (Q9UM47 whole entry, looked up): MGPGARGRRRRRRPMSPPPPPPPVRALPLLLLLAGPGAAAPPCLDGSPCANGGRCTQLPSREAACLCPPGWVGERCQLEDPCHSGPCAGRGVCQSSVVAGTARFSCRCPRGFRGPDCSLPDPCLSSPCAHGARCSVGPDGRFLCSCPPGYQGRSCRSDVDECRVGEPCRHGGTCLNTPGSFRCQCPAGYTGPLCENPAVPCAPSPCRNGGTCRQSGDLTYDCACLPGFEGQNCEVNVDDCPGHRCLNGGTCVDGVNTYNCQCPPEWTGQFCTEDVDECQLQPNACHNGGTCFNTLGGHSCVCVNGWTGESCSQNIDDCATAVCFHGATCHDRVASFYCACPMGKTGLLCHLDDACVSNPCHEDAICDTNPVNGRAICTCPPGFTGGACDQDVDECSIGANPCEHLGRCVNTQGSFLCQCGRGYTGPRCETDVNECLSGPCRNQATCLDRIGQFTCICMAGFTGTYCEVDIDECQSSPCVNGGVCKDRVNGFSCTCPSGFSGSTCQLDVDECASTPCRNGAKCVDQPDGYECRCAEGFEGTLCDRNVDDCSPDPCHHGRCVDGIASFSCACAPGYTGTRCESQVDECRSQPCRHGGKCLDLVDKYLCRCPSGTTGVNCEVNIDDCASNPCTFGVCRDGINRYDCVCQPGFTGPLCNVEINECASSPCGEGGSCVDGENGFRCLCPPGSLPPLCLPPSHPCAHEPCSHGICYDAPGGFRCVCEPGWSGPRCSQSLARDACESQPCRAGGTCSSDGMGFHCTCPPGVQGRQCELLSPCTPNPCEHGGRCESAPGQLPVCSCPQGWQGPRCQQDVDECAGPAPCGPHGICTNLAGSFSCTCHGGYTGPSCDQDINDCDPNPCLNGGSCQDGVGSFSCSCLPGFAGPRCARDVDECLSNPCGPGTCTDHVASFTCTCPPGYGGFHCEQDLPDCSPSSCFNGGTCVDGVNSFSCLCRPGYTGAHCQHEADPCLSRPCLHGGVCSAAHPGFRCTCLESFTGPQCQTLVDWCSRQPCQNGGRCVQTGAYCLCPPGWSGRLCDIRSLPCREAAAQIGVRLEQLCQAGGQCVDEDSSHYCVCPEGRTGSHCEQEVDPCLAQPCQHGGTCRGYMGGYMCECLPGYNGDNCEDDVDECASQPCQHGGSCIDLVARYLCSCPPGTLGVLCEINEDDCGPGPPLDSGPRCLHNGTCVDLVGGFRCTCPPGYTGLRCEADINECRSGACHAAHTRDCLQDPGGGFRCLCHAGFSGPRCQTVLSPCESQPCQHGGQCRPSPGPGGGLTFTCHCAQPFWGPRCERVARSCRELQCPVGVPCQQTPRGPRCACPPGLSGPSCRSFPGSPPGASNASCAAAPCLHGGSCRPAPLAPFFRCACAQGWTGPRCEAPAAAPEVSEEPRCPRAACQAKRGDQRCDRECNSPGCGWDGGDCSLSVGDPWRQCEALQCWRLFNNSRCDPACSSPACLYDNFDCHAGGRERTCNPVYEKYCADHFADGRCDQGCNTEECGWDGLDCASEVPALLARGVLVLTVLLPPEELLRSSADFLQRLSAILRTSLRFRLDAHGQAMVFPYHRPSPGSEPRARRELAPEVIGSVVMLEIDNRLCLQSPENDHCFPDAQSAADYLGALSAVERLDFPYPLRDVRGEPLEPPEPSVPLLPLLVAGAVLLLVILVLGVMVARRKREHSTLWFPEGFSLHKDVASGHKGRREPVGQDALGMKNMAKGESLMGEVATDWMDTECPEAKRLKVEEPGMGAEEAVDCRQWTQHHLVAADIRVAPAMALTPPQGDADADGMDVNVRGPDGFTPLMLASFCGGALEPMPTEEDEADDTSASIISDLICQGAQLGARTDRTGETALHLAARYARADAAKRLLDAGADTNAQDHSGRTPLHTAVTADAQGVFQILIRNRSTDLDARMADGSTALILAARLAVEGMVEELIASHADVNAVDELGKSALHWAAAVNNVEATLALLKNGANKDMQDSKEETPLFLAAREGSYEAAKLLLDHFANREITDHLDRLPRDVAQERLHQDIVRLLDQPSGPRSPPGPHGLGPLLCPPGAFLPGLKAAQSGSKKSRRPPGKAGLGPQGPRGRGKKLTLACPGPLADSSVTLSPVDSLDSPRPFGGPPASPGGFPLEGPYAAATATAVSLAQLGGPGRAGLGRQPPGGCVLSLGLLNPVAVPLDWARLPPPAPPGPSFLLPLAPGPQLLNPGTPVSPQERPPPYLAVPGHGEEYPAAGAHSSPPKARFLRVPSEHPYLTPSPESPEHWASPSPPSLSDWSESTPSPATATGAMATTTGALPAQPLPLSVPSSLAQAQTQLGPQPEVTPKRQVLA
# Neurogenic locus notch homolog protein 2 (Homo sapiens), sequence (Q04721 whole entry, looked up, canonical isoform): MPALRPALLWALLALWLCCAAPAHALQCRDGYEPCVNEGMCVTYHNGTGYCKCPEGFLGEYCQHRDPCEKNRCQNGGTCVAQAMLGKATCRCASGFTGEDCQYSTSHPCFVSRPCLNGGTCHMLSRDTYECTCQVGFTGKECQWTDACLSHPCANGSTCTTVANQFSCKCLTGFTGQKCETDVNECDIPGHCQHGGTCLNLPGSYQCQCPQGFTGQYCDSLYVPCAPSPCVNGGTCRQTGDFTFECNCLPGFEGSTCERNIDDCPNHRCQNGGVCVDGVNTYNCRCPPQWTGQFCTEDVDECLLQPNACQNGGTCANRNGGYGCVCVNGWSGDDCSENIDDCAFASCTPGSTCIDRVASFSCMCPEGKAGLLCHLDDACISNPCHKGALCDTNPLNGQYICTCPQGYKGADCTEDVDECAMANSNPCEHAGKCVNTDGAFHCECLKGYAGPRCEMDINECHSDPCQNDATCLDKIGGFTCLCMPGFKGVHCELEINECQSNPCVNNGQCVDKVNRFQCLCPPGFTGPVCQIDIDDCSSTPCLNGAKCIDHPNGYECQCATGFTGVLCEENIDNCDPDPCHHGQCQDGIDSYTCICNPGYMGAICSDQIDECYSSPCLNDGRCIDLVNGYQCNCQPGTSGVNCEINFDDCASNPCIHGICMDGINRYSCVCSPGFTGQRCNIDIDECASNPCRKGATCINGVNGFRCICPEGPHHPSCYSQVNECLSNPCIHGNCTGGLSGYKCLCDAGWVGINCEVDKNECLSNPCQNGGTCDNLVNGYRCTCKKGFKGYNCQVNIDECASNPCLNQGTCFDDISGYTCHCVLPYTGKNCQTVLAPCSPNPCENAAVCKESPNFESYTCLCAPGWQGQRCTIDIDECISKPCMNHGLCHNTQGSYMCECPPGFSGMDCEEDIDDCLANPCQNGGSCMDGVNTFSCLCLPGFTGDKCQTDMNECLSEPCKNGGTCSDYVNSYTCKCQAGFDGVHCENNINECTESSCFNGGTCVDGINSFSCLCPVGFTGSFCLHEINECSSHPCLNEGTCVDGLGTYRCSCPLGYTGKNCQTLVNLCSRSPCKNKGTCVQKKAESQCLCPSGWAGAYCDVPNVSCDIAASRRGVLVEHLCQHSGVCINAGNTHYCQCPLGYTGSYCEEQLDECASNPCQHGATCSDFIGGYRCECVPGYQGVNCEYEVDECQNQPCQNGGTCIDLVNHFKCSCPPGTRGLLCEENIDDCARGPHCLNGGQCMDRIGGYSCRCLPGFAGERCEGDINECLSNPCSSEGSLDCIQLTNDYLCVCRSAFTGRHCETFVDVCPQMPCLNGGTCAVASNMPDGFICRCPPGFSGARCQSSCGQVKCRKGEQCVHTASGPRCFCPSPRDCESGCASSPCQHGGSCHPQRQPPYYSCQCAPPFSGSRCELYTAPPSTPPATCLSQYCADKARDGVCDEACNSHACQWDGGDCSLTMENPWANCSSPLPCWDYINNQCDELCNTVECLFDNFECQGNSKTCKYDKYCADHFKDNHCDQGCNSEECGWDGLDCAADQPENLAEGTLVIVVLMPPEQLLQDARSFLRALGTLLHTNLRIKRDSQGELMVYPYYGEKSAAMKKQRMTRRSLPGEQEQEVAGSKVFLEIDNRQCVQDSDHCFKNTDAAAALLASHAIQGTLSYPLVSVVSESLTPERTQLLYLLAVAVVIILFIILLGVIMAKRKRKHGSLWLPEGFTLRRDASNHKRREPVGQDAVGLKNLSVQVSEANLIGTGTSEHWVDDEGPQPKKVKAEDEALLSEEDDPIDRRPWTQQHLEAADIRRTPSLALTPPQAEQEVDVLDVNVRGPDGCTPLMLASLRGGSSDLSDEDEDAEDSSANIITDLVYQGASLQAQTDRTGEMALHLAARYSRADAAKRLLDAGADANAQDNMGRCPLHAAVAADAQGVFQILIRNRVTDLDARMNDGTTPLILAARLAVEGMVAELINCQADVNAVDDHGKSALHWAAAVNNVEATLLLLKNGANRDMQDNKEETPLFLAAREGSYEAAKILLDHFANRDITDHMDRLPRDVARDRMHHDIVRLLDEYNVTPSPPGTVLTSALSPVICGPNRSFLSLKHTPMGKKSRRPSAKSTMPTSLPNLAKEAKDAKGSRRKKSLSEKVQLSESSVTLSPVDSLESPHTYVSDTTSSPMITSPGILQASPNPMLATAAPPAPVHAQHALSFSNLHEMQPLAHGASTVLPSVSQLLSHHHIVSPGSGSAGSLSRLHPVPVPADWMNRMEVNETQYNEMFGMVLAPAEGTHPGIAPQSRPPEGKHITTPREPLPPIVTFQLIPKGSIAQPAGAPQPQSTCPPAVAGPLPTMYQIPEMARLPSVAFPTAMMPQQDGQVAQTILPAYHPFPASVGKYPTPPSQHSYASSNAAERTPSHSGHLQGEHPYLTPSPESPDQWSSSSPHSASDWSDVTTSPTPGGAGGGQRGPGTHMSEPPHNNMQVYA
Structure (SMILES),composite z-score [1],composite z-score [2],composite z-score [3],composite z-score [4],composite z-score [5],composite z-score [6],composite z-score [7],z-score [8],composite z-score [9],composite z-score [10],composite z-score [11],z-score [12],z-score [13],z-score [14],composite z-score [15],z-score [16],composite z-score [17],composite z-score [18],composite z-score [19],composite z-score [20]
CC(C)C[C@@H]1NC(=O)[C@H]2C[C@@H](C(=O)NCCCCCC[N+](C)(C)C)[C@@H](c3ccc(O)cc3)N2C1=O,-0.332,0.64,-0.189,-0.615,-0.471,1.77,1.41,2.82 (inactive),0.0716,-0.0994,0.423,0.248 (inactive),0.0827 (inactive),0.109 (inactive),1.82,0.283 (inactive),-0.134,1.12,0.275,-0.149
C=CCC(OC(C)=O)[C@@H]1[C@@H](N(Cc2ccc(-c3ccccc3)cc2)C(=O)c2ccc(-c3ccccc3)cc2)c2cc(OCCCO)ccc2N1C(=O)Cc1ccc(OC)cc1 (stereo not given in full),-0.28,0.354,-0.0676,0.27,-0.142,0.0866,-0.261,0.826 (inactive),0.391,-0.189,-0.22,-0.809 (inactive),0.202 (inactive),-0.253 (inactive),0.669,-0.685 (inactive),-0.0096,-0.0508,-0.0122,-0.0994
CC(C)(C)OC(=O)CC[C@@]1(C(=O)NCc2ccccc2)N=C(c2ccc(OCCCO)cc2)O[C@@H]1c1ccccc1,0.844,1.96,0.0096,0.0922,1.24,1.5,1.27,-2.49 (inactive),1.14,-0.304,1.55,-5.26 (inactive),-1.2 (inactive),0.264 (inactive),3.54,1.46 (inactive),0.0717,-0.0633,1.1,0.045
C=C[C@H](OC)[C@@H](OC(=O)Nc1ccc(SC)cc1)c1ccc(OC)c(O)c1,0.687,-0.368,-0.141,-0.748,-0.708,-0.231,0.164,1.2 (inactive),-0.595,-0.0994,0.0672,-0.55 (inactive),-0.965 (inactive),-0.44 (inactive),-0.023,2.04 (inactive),-0.0986,-0.878,-0.321,-0.338
COC(=O)[C@@]1(Cc2ccccc2)[C@H]2c3cc(C(=O)N4CCCC4)n(CCN4CNCC4=O)c3C[C@H]2CN1C(=O)c1ccccc1,0.243,1.35,0.106,0.598,1.4,1.71,1.37,1.41 (inactive),0.604,0.209,-0.337,-0.465 (inactive),0.826 (inactive),-0.153 (inactive),1.93,-0.0756 (inactive),0.154,-0.113,0.494,-0.013
NC(=O)NCC#Cc1ccc2c(c1)[C@]1(C(=O)N2)[C@H](c2ccccc2OCCO)N2[C@H](c3ccccc3)[C@H](c3ccccc3)OC(=O)[C@H]2[C@@H]1C(=O)N1CCN(c2ncccn2)CC1,0.533,0.195,-0.0145,0.499,0.583,1.19,1.07,-0.112 (inactive),0.315,-0.0994,1.54,1.73 (inactive),0.0422 (inactive),4.25 (inactive),2.7,2.9 (inactive),0.276,1.17,1.02,-0.0286
COc1ccc(-c2cc3c(c(-c4ccccc4)n2)[Si](C(C)C)(C(C)C)O[C@H]3c2ccccc2)cn1,-0.248,0.0094,-0.106,0.144,0.241,0.0264,0.335,-0.68 (inactive),-0.116,0.316,1.11,-0.136 (inactive),-0.572 (inactive),-0.0946 (inactive),0.965,-1.03 (inactive),-0.132,0.47,0.596,0.0215
C=CC[C@]1(C(=O)O)N=C(c2ccc(OCCCO)cc2)O[C@H]1c1ccccc1N=[N+]=[N-],1.17,-0.258,-0.101,0.427,-0.16,0.215,0.686,4.6 (inactive),0.489,-0.403,-0.417,0.942 (inactive),-0.155 (inactive),-0.336 (inactive),2.62,1.32 (inactive),0.0313,-0.491,-0.33,-0.0059
O=C1O[C@@H](c2ccccc2)[C@@H](c2ccccc2)N2[C@@H](c3ccc(O)cc3)[C@]3(C(=O)Nc4ccc(C#CC5(O)CCCCCC5)cc43)[C@@H](C(=O)Nc3nc4ccccc4s3)[C@H]12,-0.128,0.91,0.0759,0.814,1.49,1.16,0.994,-0.253 (inactive),1.12,1.71,1.54,0.775 (inactive),-0.399 (inactive),1.06 (inactive),2.56,2.03 (inactive),0.718,1.26,1.07,0.267
CC(C)CN1C(=O)[C@@]2(Cc3ccccc31)c1ccccc1C(=O)N(C1CCCCC1)[C@H]2c1ccc(CO)cc1,0.523,-0.21,-0.172,-0.538,-1.08,-0.388,-0.0501,0.172 (inactive),-0.382,-0.226,0.499,-1.6 (inactive),-1.32 (inactive),-2.34 (inactive),2.01,1.56 (inactive),-0.121,-0.901,-1.35,-0.179
